Data: PubChem BioAssay (Tox21)
Results filed as inconclusive are left out. A call without a number means that no potency is given here. The source made the active and inactive calls. Calls follow the shape of the dose curve; as a rule, active = well fitted activation curve with a large enough effect in the signal ratio in the repeat runs (not every such curve was filed as active); inconclusive = weak or mixed curves, or effect the other way; inactive = no such curve, though single readings can be large or run the other way; the % refers to the signal ratio.

Target: Peroxisome proliferator-activated receptor gamma (Homo sapiens) (UniProt P37231)
Sequence (P37231 whole entry, looked up): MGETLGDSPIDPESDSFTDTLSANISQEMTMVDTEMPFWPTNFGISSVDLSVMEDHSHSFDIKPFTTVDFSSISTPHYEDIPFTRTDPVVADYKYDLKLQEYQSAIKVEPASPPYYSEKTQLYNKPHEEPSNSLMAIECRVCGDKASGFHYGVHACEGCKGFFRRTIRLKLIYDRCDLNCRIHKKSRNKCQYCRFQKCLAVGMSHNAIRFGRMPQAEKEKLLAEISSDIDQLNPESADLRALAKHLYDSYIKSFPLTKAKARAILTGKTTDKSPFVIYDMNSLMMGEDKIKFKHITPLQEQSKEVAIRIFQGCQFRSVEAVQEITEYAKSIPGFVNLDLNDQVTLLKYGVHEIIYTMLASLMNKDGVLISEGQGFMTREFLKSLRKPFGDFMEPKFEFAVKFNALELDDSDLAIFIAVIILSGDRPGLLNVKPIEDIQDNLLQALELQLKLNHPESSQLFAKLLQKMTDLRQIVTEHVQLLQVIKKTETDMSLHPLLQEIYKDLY
Assay: qHTS assay to identify small molecule agonists of the peroxisome proliferator-activated receptor gamma (PPARg) signaling pathway (AID 743094)
Details: HEK293H PPARg-UAS-bla, beta-lactamase FRET ratio, 17 h; series mostly up to 57 µM
Method in brief: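 Quantitative HTS agonist mode: stable HEK293H line with UAS-beta-lactamase reporter under PPARg control, 17 h compound exposure at 37C, fluorescence after 1 h FRET substrate loading at room temperature.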
Potency is read from the fitted curve at half-maximal effect.

Row | Compound | Potency
1 | O=C(NC(=O)c1ccccc1Cl)Nc1ccc(OC(F)(F)F)cc1 | inactive
2 | Cc1ccccc1OP(=O)(Oc1ccccc1C)Oc1ccccc1C | inactive
3 | C[N+]1(C)[C@@H]2CC[C@H]1CC(OC(=O)C(CO)c1ccccc1)C2 (some centres not stated) | inactive
4 | CN1CCc2cc(Cl)c(O)cc2[C@H]2c3ccccc3CC[C@@H]21 | inactive
5 | C=CCBr | inactive
6 | C=CC(=C)C | inactive
7 | CCC1COC(Cn2cncn2)(c2ccc(Cl)cc2Cl)O1 (configuration not stated) | inactive
8 | CC(C)=CCN1CC[C@@]2(C)c3cc(O)ccc3C[C@@H]1[C@@H]2C | inactive
9 | CCOP(=O)(Sc1ccccc1)Sc1ccccc1 | inactive
10 | CCC[CH2][Sn]([CH2]CCC)([CH2]CCC)[O][Sn]([CH2]CCC)([CH2]CCC)[CH2]CCC | 0.676 µM (active)
11 | COCCC#N | inactive
12 | Brc1ccc(Oc2ccc(Br)cc2Br)c(Br)c1 | inactive
13 | CCN(CC)CCN1C(=O)CN=C(c2ccccc2F)c2cc(Cl)ccc21 | inactive
14 | C=CCOC(=O)c1ccccc1N | inactive
15 | Oc1ccc([C@H]2CNCc3c2ccc(O)c3O)cc1O | inactive
16 | c1ccc2nc(N3CCNCC3)ccc2c1 | inactive
17 | N#Cc1c[nH]cc1-c1cccc2c1OC(F)(F)O2 | inactive
18 | O=[N+]([O-])c1ccccc1-c1ccccc1 | inactive
19 | Nc1nc(N)nc(Cl)n1 | inactive
20 | CCCCN(CCCC)C(=S)[S-].CCCCN(CCCC)C(=S)[S-].[Ni+2] | inactive
21 | CNC(=O)O/N=C(\C)C(C)S(C)(=O)=O (configuration not stated) | inactive
22 | COP(=S)(NC(C)C)Oc1ccc(C)cc1[N+](=O)[O-] (configuration not stated) | inactive
